SMILES strings stand for the structures. The campaign covered roughly 370,000 compounds. About 3,100 (0.84%) were called active. This excerpt belongs to a sample that is enriched for actives. A number with no mark means an inactive call. Cut-off read from the data, not from the text of the source: active = inhibition above about 9.5%; inactive = the rest.

1-phosphatidylinositol 4,5-bisphosphate phosphodiesterase gamma-1 (Homo sapiens), sequence (P19174 whole entry, looked up): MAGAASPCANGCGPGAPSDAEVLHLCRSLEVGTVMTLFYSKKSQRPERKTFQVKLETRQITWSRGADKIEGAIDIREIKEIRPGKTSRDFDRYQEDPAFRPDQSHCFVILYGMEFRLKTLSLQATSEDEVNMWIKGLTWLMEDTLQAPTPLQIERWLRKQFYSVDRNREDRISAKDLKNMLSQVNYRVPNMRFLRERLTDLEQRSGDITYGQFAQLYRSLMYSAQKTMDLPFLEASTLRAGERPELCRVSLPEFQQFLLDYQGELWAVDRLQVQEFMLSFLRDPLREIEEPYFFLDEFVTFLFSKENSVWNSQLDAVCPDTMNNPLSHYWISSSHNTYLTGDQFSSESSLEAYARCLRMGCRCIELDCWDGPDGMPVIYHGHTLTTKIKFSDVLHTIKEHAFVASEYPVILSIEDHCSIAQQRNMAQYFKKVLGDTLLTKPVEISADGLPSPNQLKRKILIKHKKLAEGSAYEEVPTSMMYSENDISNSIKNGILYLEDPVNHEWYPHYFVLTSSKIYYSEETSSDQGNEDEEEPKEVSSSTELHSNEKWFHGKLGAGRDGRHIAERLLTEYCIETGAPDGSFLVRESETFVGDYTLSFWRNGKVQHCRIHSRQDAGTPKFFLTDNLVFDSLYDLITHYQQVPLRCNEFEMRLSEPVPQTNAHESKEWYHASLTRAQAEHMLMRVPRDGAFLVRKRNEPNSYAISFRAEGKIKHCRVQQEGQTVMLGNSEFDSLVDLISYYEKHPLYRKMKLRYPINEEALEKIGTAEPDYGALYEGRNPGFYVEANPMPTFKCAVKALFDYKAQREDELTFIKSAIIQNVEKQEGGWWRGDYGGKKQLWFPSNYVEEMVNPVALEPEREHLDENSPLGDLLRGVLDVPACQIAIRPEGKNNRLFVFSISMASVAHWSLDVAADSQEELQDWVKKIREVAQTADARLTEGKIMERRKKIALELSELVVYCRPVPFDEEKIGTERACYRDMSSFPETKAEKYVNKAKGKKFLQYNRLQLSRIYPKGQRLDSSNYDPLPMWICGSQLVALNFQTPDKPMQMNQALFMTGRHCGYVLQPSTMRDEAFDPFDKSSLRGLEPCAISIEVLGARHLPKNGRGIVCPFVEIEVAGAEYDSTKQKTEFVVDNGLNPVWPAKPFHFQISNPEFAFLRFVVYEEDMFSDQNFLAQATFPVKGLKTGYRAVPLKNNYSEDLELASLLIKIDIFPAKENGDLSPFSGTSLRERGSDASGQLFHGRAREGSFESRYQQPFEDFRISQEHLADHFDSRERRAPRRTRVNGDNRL

The experiment addresses 1-phosphatidylinositol 4,5-bisphosphate phosphodiesterase gamma-1 (Homo sapiens) (UniProt P19174). Briefly: blockers of human PLCG1 activity – biochemical, fluorescence, purified enzyme, primary screen (AID 720700). The settings on record: purified PLC-gamma1, fluorogenic substrate, at 12.2 µM, hits give high values.
For the compound `O=c1c([N+](=O)[O-])cccn1Cc1ccc(F)cc1Cl`, the inhibition was 3.37%.

Consider `COc1ccc2c(c1)CN1CN(CCc3ccccc3)S(=O)(=O)CC21` (stereo not drawn), for which the inhibition is -10.3%. As for `O=C(CSc1ncn[nH]1)N/N=C/c1ccc(F)cc1`, the figure is 9.55% (active); as for `Cc1nc(COc2cccc(Cl)c2)sc1C(=O)/C=C/N(C)C`, -0.19%. For `Cc1sc2nc(SCC(=O)c3ccc(O)c(O)c3)n(Cc3ccco3)c(=O)c2c1C`, the inhibition was 4.7%.

As for `COc1cccc(/C=C2\CC3(OC(C)=O)CCCN2C3)c1` (stereo not drawn), the inhibition was -1.03%. As for `Nc1nnc(SCC(=O)OCc2ccc(Cl)c(Cl)c2)s1`, the inhibition is 10.9% (active). On to `COc1ccc(Cn2cc(CN3[C@@H](CC(C)C)COc4cc(Br)ccc4S3(=O)=O)nn2)cc1`, for which the inhibition is 3.87%. As for `O=C1[C@H]2[C@@H](c3ccc(Cl)cc3)N3C(=O)N(c4cccc(F)c4)C(=O)[C@@]3(Cc3ccccc3)[C@H]2C(=O)N1C1CCCCC1`, the figure is -2.34%; as for `O=C(Nc1ccc(Br)cc1)OCCN1C(=O)CCC12CCC(c1ccccc1)CC2` (stereo not drawn), 4.23%; as for `CC(c1ccc(N)cc1)c1cn(C)c2ccccc12` (stereo not drawn), 0.79%. Turning to `COC(=O)[C@]1(S(=O)(=O)c2ccccc2)C[C@@H]2ON=C(c3ccc(OC)cc3)[C@@H]2C1`, the inhibition is -2.22%.

Consider `Fc1ccc(OCc2nn3c(Cn4nnc5ccccc54)nnc3s2)cc1`, for which the inhibition was -2.02%. As for `CCCC(C)c1nnc(NC(=O)C2CC(=O)N(c3ccc(OCC)cc3)C2)s1` (stereo not drawn), the figure is 4.32%. Take `Cc1ccc(C(=O)C2CCN(CC(=O)NCCC(C)C)CC2)cc1`: the inhibition was -6.25%.

On to `CCC[C@H]1C(=O)CC[C@@]23CCCN2C(=O)CCC[C@@H]13`, for which the inhibition is -1.51%. Turning to `CC(=O)N1CCc2cc(S(=O)(=O)NCCC(=O)N3CCCC3)ccc21`, the inhibition is 1.19%. `CC(=O)C1=C(O)C(=O)N(c2cccnc2)C1c1ccc([N+](=O)[O-])cc1` (stereo not drawn): the inhibition was 11.3% (active). As to `O=C(Cn1nnc2ccccc2c1=O)NCc1ccc(Cl)cc1`, the inhibition was 6.08%. Consider `CC(C)CCSc1ncnc2c1oc1nc3c(cc12)COC(C)(C)C3`, for which the inhibition was 10.6% (active).

Take `CCCC[C@H](C(=O)N(CC)c1ccccc1)[C@@H](O)c1ccc2ccccc2c1`: the inhibition is 2.96%. With `CCC(=O)OCCCN1C(=O)CCC12CCC(c1ccccc1)CC2` (stereo not drawn), the inhibition is 1.02%. With `COP(=O)(O)CNC(=O)OCc1ccccc1`, the inhibition is 2.2%.

Regarding `Cc1nc2ccc(NC(=O)c3cccc(S(=O)(=O)N4CCOCC4)c3)cc2s1`, the inhibition is 14% (active). On to `CCN(CC(=O)Nc1ccc(C)c(S(=O)(=O)N(C)C)c1)Cc1ccccc1`, for which the inhibition is 0.58%. `CCN(C(=O)[C@@H](C1CC1)[C@@H](O)c1ccc2ccccc2c1)c1ccccc1`: the inhibition was 1.27%. For `CCOC(=O)[C@]12CCCC3=C1N(CCC3)C(=O)[C@@H](CC(=O)NCC13CC4CC(CC(C4)C1)C3)C2`, the inhibition was 0.85%. Regarding `Cc1ccc(S(=O)(=O)Cn2nnnc2CN2CCN(Cc3ccc4c(c3)OCO4)CC2)cc1`, the inhibition is 10.9% (active). As to `Cc1ccccc1NC(=O)C1CCN(c2ncccn2)CC1`, the inhibition was -3.53%.

For the compound `O=C(/C=C/c1c(Cl)cccc1Cl)NCc1ccccc1`, the inhibition is 3.49%. On to `CC(C)CNS(=O)(=O)CC1NCCc2ccccc21` (stereo not drawn), for which the inhibition was 1.24%. Turning to `CN1[C@H](Cc2ccccc2)COc2cccc(N3CCSCC3)c2S1(=O)=O`, the inhibition was -5.49%. Consider `Cc1n[nH]c(=O)n1-c1ccc(Oc2ccccc2)cc1`, for which the inhibition is -0.23%. Turning to `COc1ccc(N2CC(C(=O)NCCS(=O)(=O)N3CCN(c4ccccc4)CC3)CC2=O)cc1` (stereo not drawn), the inhibition is 4.62%.

With `COC[C@@H]1CCCN1c1ccc2c(c1)O[C@H](C)CCN(C1CC1)S2(=O)=O`, the inhibition was -1.38%. Regarding `C[C@H](C(=O)N(C)c1ccccc1)[C@@H](O)c1ccc2ccccc2c1`, the inhibition is 16.5% (active).

For the compound `N#Cc1cccc(NC(=O)c2cc(C3CCCCN3C(=O)CCc3ccccc3)on2)c1` (stereo not drawn), the inhibition was 5.27%. As for `C=CCN1C(=O)[C@@H](CC(=O)NCCCOCCCC)[C@]2(C(=O)OCC)CCCCC/C=C/12`, the inhibition is -1.4%. As for `CCCc1nc2oc3c(OCC)ncnc3c2c2c1COC(C)(C)C2`, the figure is 2.49%; as for `O=C(CSc1nc2ccccc2n1Cc1ccccc1Cl)N/N=C\c1c[nH]c2ccccc12`, 1.37%.

Consider `COc1ccc(C2C(C(C)=O)=C(O)C(=O)N2c2nccs2)cc1` (stereo not drawn), for which the inhibition was -25.2%. Take `Cc1ccc(-c2cn(S(=O)(=O)c3cccc([N+](=O)[O-])c3)nc2N)cc1`: the inhibition is 11.4% (active). On to `CC(C)(C)c1ccc(C(=O)Nc2cc(Cl)c(Br)cc2C(=O)O)cc1`, for which the inhibition is 11% (active). As for `CCn1c2ccccc2c2cc(NC(=O)CSc3nnc(-c4ccccc4)n3-c3ccc(C)cc3)ccc21`, the inhibition is -1.61%. The figure for `COc1ccc(NC(=O)c2ccc(OC)cc2)cc1` is 11% (active). The figure for `CN1c2ccc(C=O)c3c(C=O)ccc(c23)N(C)C1(C)C` is -156%; for `C[C@@H]1ON(C)[C@H]2C[C@H]3c4[nH]c5cccc(-c6ccc7c(c6)OCO7)c5c4CCN3C[C@@H]12` it is -51.7%.

Consider `CN(C(=O)c1ccc(NC(=O)Cc2cccc(NC(=O)C3CCN(C(=O)c4ccccc4)CC3)c2)cc1)C1CC1`, for which the inhibition was 10.7% (active). With `Cc1nc(CNc2ncnc3ccc(-c4ccc5c(c4)OCO5)cc23)cs1`, the inhibition was -104%. Take `O=C(NCc1cccs1)C1CCN(S(=O)(=O)c2ccccc2[N+](=O)[O-])CC1`: the inhibition was 3.22%. The figure for `O=S1(=O)c2c(NCc3ccco3)cccc2Oc2ccccc2CN1Cc1cn(Cc2cccc(C(F)(F)F)c2)nn1` is -41.1%. Regarding `Cc1cc(C)n2ncc(C(=O)Nc3ccc4c(c3)OCCO4)c2n1`, the inhibition is -0.99%.

For `O=C(NCCc1c[nH]c2ccccc12)OCc1cn(-c2c(F)cccc2F)nn1`, the inhibition was -2.05%. As for `O=C(c1c[nH]c2ccccc12)N1CCC(Oc2cccnc2)CC1`, the figure is 5.31%; as for `O=C(NCc1cccnc1)c1cc(C2CCCN(C(=O)CCCc3ccccc3)C2)on1` (stereo not drawn), 3.28%.

With `CCCCCCCCNS(=O)(=O)/C=C/c1cc(C)ccc1CNC(=O)OC(C)(C)C`, the inhibition was -1.88%. As for `COc1ccc(CCNC2=CC(=O)CC(C)(C)C2)cc1`, the inhibition was 1.19%. On to `CS(=O)(=O)N(CC(O)Cn1c2ccccc2c2ccccc21)c1cccc2ccccc12` (stereo not drawn), for which the inhibition was -10.8%. For the compound `O=C(CC(=O)N/N=C\c1cccc(Cl)c1Cl)NCc1ccccc1`, the inhibition is -0.34%. As for `O=C1CCC(C(=O)OCC(=O)Nc2ccc(OC(F)F)cc2)=NN1`, the figure is 3.57%. As to `O=C(OCC#CCSc1nnc(-c2ccco2)o1)c1ccc(F)cc1`, the inhibition is -0.72%.

As to `CN(CCO)c1cccc2c1S(=O)(=O)N(Cc1cn(Cc3ccc(C(F)(F)F)cc3)nn1)Cc1ccccc1O2`, the inhibition was -12.9%. As to `CCCCn1c(SCC(=O)N2CCC(C(=O)OCC)CC2)nc2cc(S(N)(=O)=O)ccc21`, the inhibition is 0.98%. With `CC(CCN1CCC(C(O)(c2ccccc2)c2ccccc2)CC1)Oc1ccc(Cl)cc1` (stereo not drawn), the inhibition was 3.75%.

Turning to `O=C(NC1CCC1)c1ccc(C#CC2CC2)cn1`, the inhibition is -0.59%. For `CC(C)CC1C(=O)N(Cc2cn(CC3CCCCC3)nn2)CCS(=O)(=O)N1Cc1ccc(-c2ccc(Cl)cc2)cc1` (stereo not drawn), the inhibition was 1.82%. As to `CC(N=Cc1nc(-c2ccccc2)oc1O)c1ccccc1` (stereo not drawn), the inhibition is 14.1% (active). For the compound `Cc1ccc(CSc2nnc(SCC(=O)NN=Cc3cc(Br)ccc3F)s2)cc1`, the inhibition was 1.18%. Consider `CN(C)S(=O)(=O)c1cccc(C(=O)OCC(=O)N2CCCC2=O)c1`, for which the inhibition is 1.6%. As for `Cc1ccccc1CS(=O)(=O)Cc1ccc(C(=O)Nc2ccc(Cl)cc2)o1`, the figure is -2.55%; as for `O=S1(=O)c2ccc(Br)cc2OC[C@H](Cc2ccccc2)N1Cc1cn(Cc2ccccc2)nn1`, 10.2% (active).

Turning to `c1coc(CCNc2ncnc3ccc(-c4ccc5c(c4)OCO5)cc23)c1`, the inhibition is -114%.

With `COC(CNC(=O)[C@H](Cc1ccccc1)NC1(C(=O)NC2CCCCC2)CCCCC1)OC`, the inhibition was 0.41%. With `COC(=O)[C@]12C[C@H](CC(=O)NCCCN3CCCC3=O)C(=O)N(CCc3ccc(OC)c(OC)c3)C1=C[C@H](COCc1ccccc1)O[C@@H]2C`, the inhibition was 4.14%. For the compound `CC(c1c[nH]c2ccccc12)c1c(-c2ccccc2)n(C)c2ccccc12` (stereo not drawn), the inhibition is -4.35%. Turning to `COc1cc(NC(=O)C2CCCN(S(=O)(=O)c3ccc(C(C)(C)C)cc3)C2)cc(OC)c1` (stereo not drawn), the inhibition is 0.39%. Turning to `Cc1ccc(S(=O)(=O)N2CCCCC2)cc1NC(=O)CCNC(=O)c1ccccc1Cl`, the inhibition was 6.23%.

Consider `COc1ccc(N2CC(C(=O)N[C@@H](C)C(=O)N3CCCCC3)CC2=O)cc1` (stereo partly drawn), for which the inhibition is -2.8%.
